# Assay results reported in the supplement of paper PMC12494721.
# Structures can show the parent of a compound that is named as a salt.
# Columns and labels:
# Settings in all cases: incubation time: 27 h, anaerobic, 37 °C;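 for the amine columns active = adjusted P below 0.05 in both replicates with a change the same way and a mean fold change under 0.8 or over 1.25; inactive = the rest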
# [1] = test system: Clostridium sporogenes DSM 1664; assay: growth (OD595) fold change vs plate DMSO controls (fold change (ratio)); higher = more growth
# Procedure, shortened: (§1)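 The measure reported is growth, taken as fold change against the median of DMSO controls on the same plate. Anaerobic mGAM cultures in 96-well plates (27 h, 37 °C) were read at 595 nm, blank-subtracted, corrected for compound background using 20 µM compound solutions in water, and multiplied by a calibration factor of 5 to give OD. Any fold change above 1.5 became NA, and 2 biological replicates were averaged.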
# [2] = test system: Escherichia coli IAI1; assay: as above
# Procedure, shortened: as §1
# [3] = test system: Klebsiella aerogenes DSM 30053; assay: as above
# Procedure, shortened: as §1
# [4] = test system: Ruminococcus gnavus DSM 108212; assay: as above
# Procedure, shortened: as §1
# [5] = test system: Klebsiella aerogenes DSM 30053; assay: fold change of Histamine concentration vs plate DMSO controls (fold change (ratio)); higher = more amine produced, active = hit call of the paper (significant change in both replicates, either direction)
# Procedure, shortened: (§2)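 Each value is the fold change relative to DMSO-only wells on the same plate. Four gut bacterial strains were grown anaerobically in mGAM at 37 °C for 27 h in 80 µL wells, starting at OD 0.1 before a 1:1 dilution, with compounds at 20 µM final (sweeteners 50 µM). Whole cultures were extracted with cold acetonitrile/methanol containing 0.1% formic acid, centrifuged, and amines were quantified by LC–triple-quadrupole MS (dynamic MRM) against external calibration curves with within-batch drift correction. Values are means of 2 biological replicates.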
# [6] = test system: Clostridium sporogenes DSM 1664; assay: fold change of Tryptamine concentration vs plate DMSO controls (fold change (ratio)); higher = more amine produced, active = hit call of the paper (significant change in both replicates, either direction)
# Procedure, shortened: as §2
# [7] = test system: Ruminococcus gnavus DSM 108212; assay: as above
# Procedure, shortened: as §2
# [8] = test system: Escherichia coli IAI1; assay: fold change of Putrescine concentration vs plate DMSO controls (fold change (ratio)); higher = more amine produced, active = hit call of the paper (significant change in both replicates, either direction)
# Procedure, shortened: as §2
# [9] = test system: Klebsiella aerogenes DSM 30053; assay: as above
# Procedure, shortened: as §2
# [10] = test system: Escherichia coli IAI1; assay: fold change of Cadaverine concentration vs plate DMSO controls (fold change (ratio)); higher = more amine produced, active = hit call of the paper (significant change in both replicates, either direction)
# Procedure, shortened: as §2
# [11] = test system: Klebsiella aerogenes DSM 30053; assay: as above
# Procedure, shortened: as §2
# [12] = test system: Ruminococcus gnavus DSM 108212; assay: fold change of 2-Phenylethylamine concentration vs plate DMSO controls (fold change (ratio)); higher = more amine produced, active = hit call of the paper (significant change in both replicates, either direction)
# Procedure, shortened: as §2
Compound,growth [1],growth [2],growth [3],growth [4],fold change of Histamine concentration [5],fold change of Tryptamine concentration [6],fold change of Tryptamine concentration [7],fold change of Putrescine concentration [8],fold change of Putrescine concentration [9],fold change of Cadaverine concentration [10],fold change of Cadaverine concentration [11],fold change of 2-Phenylethylamine concentration [12]
COc1cc([C@@H]2c3cc4c(cc3[C@@H](O[C@@H]3O[C@@H]5CO[C@@H](C)O[C@H]5[C@H](O)[C@H]3O)[C@H]3COC(=O)[C@H]23)OCO4)cc(OC)c1O [Etoposide] (20 µM),0.285,1.05,1.2,0.101,0.858 (inactive),0.403 (active),0.248 (active),1.08 (inactive),0.982 (inactive),0.966 (inactive),1.03 (inactive),0.236 (active)
NS(=O)(=O)c1cc(C(=O)NN2C[C@@H]3[C@H]4CC[C@H](C4)[C@@H]3C2)ccc1Cl [Tripamide] (20 µM),0.981,1.01,0.978,1.08,1.01 (inactive),1.03 (inactive),1.06 (inactive),0.995 (inactive),0.981 (inactive),0.928 (inactive),0.998 (inactive),1.05 (inactive)
CC(COc1ccccc1)NC(C)C(O)c1ccc(O)cc1 (stereo not given) [Isoxsuprine hydrochloride] (20 µM),1.07,1,1,1.01,0.819 (inactive),1.05 (inactive),0.977 (inactive),1.05 (inactive),1 (inactive),0.927 (inactive),1.03 (inactive),0.966 (inactive)
CN1CC2c3ccccc3Oc3ccc(Cl)cc3C2C1 (stereo not given) [Asenapine maleate] (20 µM),1.1,0.969,1.04,0.834,0.986 (inactive),1.05 (inactive),0.905 (inactive),1 (inactive),1.02 (inactive),0.973 (inactive),0.998 (inactive),0.917 (inactive)
CCCCc1nc(Cl)c(CO)n1Cc1ccc(-c2ccccc2-c2nnn[nH]2)cc1 [Losartan] (20 µM),1.01,0.991,1.01,0.99,1.07 (inactive),0.975 (inactive),1.05 (inactive),1.01 (inactive),1.04 (inactive),0.99 (inactive),1 (inactive),1.06 (inactive)
CC1=C(/C=C/C(C)=C/C=C/C(C)=C\C(=O)O)C(C)(C)CCC1 [Isotretinoin] (20 µM),0.96,0.987,1.02,1.02,0.996 (inactive),0.977 (inactive),1.04 (inactive),1.01 (inactive),1.02 (inactive),0.97 (inactive),0.991 (inactive),1.05 (inactive)
CCCCNc1ccc(C(=O)OCCOCCOCCOCCOCCOCCOCCOCCOCCOC)cc1 [Benzonatate] (20 µM),0.953,1.03,1.04,0.922,0.929 (inactive),0.96 (inactive),0.971 (inactive),1 (inactive),0.995 (inactive),1.04 (inactive),1.01 (inactive),0.936 (inactive)
N=C(N)c1ccc(OCCCCCOc2ccc(C(=N)N)cc2)cc1 [Pentamidine isethionate] (20 µM),1.15,1.05,0.985,1.35,0.984 (inactive),0.79 (inactive),0.365 (active),0.993 (inactive),0.914 (inactive),0.825 (inactive),1.01 (inactive),0.38 (active)
C=CCOC(Cn1ccnc1)c1ccc(Cl)cc1Cl (stereo not given) [Enilconazole] (20 µM),1.05,0.989,0.991,0.919,0.966 (inactive),1.19 (inactive),1.15 (inactive),0.862 (inactive),1.01 (inactive),0.939 (inactive),1.13 (inactive),1.56 (active)
CCCOc1ccccc1-c1nc2[nH]nnc2c(=O)[nH]1 [Zaprinast] (20 µM),1.03,0.972,1,1.2,0.988 (inactive),1.01 (inactive),1.01 (inactive),0.969 (inactive),1 (inactive),0.974 (inactive),1 (inactive),1.06 (inactive)
CC(C)(Oc1ccc(CCNC(=O)c2ccc(Cl)cc2)cc1)C(=O)O [Bezafibrate] (20 µM),1.06,1.01,0.993,0.854,0.964 (inactive),0.996 (inactive),1.01 (inactive),0.997 (inactive),0.991 (inactive),0.983 (inactive),0.992 (inactive),1.01 (inactive)
Oc1c(I)cc(Cl)c2cccnc12 [Clioquinol] (20 µM),0.876,0.817,0.978,0.671,1.03 (inactive),0.976 (inactive),0.628 (active),0.906 (inactive),1.01 (inactive),1.09 (inactive),0.991 (inactive),0.809 (inactive)
CCOC(=O)[C@H](CCc1ccccc1)N[C@@H](C)C(=O)N1CCC[C@H]1C(=O)O [Enalapril maleate] (20 µM),1.07,1.07,1.05,1.15,0.936 (inactive),1 (inactive),1.09 (inactive),1.03 (inactive),0.959 (inactive),0.967 (inactive),1.02 (inactive),1.1 (inactive)
CNCCC(Oc1ccccc1OC)c1ccccc1 (stereo not given) [Nisoxetine hydrochloride] (20 µM),0.994,0.74,0.914,0.975,1.02 (inactive),0.993 (inactive),1.01 (inactive),0.707 (inactive),0.978 (inactive),1.18 (inactive),0.983 (inactive),0.92 (inactive)
CO/N=C1\CN(c2nc3c(cc2F)c(=O)c(C(=O)O)cn3C2CC2)CC1CN (stereo not given) [Gemifloxacin mesylate] (20 µM),0.00381,0.0388,0.126,0.376,0.0873 (active),0.0398 (active),0.148 (active),0.735 (inactive),0.66 (inactive),0.223 (active),0.992 (inactive),0.159 (active)
Cc1nccn1CC1CCc2c(c3ccccc3n2C)C1=O (stereo not given) [Ondansetron hydrochloride] (20 µM),0.937,0.997,0.989,1.08,1.01 (inactive),1.03 (inactive),1.01 (inactive),1.05 (inactive),0.978 (inactive),1.01 (inactive),0.995 (inactive),1.01 (inactive)
Nc1nc(=O)c2nc(CNc3ccc(C(=O)N[C@@H](CCC(=O)O)C(=O)O)cc3)cnc2[nH]1 [Folic acid] (20 µM),0.939,1.08,0.988,0.783,0.93 (inactive),1.04 (inactive),0.955 (inactive),1.05 (inactive),0.997 (inactive),0.98 (inactive),1.01 (inactive),0.928 (inactive)
CC1CS(=O)(=O)CCN1/N=C/c1ccc([N+](=O)[O-])o1 (stereo not given) [Nifurtimox] (20 µM),1.13,1.03,0.924,1.04,0.593 (active),0.895 (inactive),0.971 (inactive),0.949 (inactive),0.949 (inactive),0.974 (inactive),0.998 (inactive),1.03 (inactive)
OCCN1C[C@H](O)[C@@H](O)[C@H](O)[C@H]1CO [Miglitol] (20 µM),1.09,1.01,1.02,1.05,1.02 (inactive),1 (inactive),1.02 (inactive),1 (inactive),1.01 (inactive),0.964 (inactive),1.01 (inactive),1.03 (inactive)
Cc1nc2ccccc2n1Cc1ccc(Cl)cc1 [Chlormidazole] (20 µM),0.927,0.947,0.963,0.899,1.06 (inactive),1 (inactive),0.899 (inactive),0.947 (inactive),0.978 (inactive),0.982 (inactive),0.989 (inactive),0.854 (inactive)
CC(C)NCC(O)COc1cccc2[nH]ccc12 (stereo not given) [Pindolol] (20 µM),1.03,1.13,1.01,0.881,0.989 (inactive),1.07 (inactive),1.12 (inactive),1.18 (inactive),1.04 (inactive),1.21 (inactive),1.15 (inactive),1.27 (inactive)
CC(C)C(=O)OCC(=O)[C@@]12O[C@H](C3CCCCC3)O[C@@H]1C[C@H]1[C@@H]3CCC4=CC(=O)C=C[C@]4(C)[C@H]3[C@@H](O)C[C@@]12C [Ciclesonide] (20 µM),1.08,1.12,1.01,1.17,1.02 (inactive),0.953 (inactive),0.966 (inactive),1.11 (inactive),0.999 (inactive),0.979 (inactive),0.99 (inactive),0.956 (inactive)
Cc1cn[nH]c1 [Fomepizole] (20 µM),0.879,0.987,0.971,1.15,1.03 (inactive),1.03 (inactive),1.01 (inactive),0.999 (inactive),0.995 (inactive),1.02 (inactive),0.986 (inactive),0.988 (inactive)
O=C(NCc1ncc(C(F)(F)F)cc1Cl)c1c(Cl)cccc1Cl (20 µM),1,0.98,1,1.03,1.01 (inactive),0.989 (inactive),1.01 (inactive),1.01 (inactive),1.02 (inactive),1.01 (inactive),1.01 (inactive),0.956 (inactive)
C1N2CN3CN1CN(C2)C3 [Methenamine] (20 µM),0.885,0.986,1.02,1.16,0.978 (inactive),1.05 (inactive),1.04 (inactive),1.01 (inactive),0.982 (inactive),1 (inactive),0.993 (inactive),1.03 (inactive)
